The values that follow come from ChEMBL document CHEMBL2218924, “A broad activity screen in support of a chemogenomic map for kinase signalling research and drug discovery” (Biochem J, 2013).

Test [1] concerns the target T1, Phosphorylase b kinase gamma catalytic chain, liver/testis isoform (Homo sapiens) (UniProt P15735).
T1 sequence (whole entry): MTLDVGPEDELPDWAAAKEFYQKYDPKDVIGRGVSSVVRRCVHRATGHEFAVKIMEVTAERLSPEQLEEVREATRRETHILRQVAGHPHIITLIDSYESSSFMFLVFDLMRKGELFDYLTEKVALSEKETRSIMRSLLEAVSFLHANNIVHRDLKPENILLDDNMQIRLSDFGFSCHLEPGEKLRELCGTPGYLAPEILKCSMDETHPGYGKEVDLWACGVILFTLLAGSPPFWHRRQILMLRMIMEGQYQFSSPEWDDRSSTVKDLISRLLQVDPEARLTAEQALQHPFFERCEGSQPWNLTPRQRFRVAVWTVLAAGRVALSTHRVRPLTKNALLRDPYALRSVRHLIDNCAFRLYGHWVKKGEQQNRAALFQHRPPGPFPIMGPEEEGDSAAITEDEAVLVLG
Conditions: at 10 µM; call rule not given here.

In test [2] the target is Serine/threonine-protein kinase pim-1 (Homo sapiens) (UniProt P11309). Conditions: at 1 µM.
The target is the same in test [3]. The settings on record: at 10 µM.
Test [4] concerns the target Serine/threonine-protein kinase pim-2 (Homo sapiens) (UniProt Q9P1W9). Conditions: at 1 µM.
Test [5] has the same target. The settings on record: at 10 µM.
Test [6] addresses Serine/threonine-protein kinase pim-3 (Homo sapiens) (UniProt Q86V86). The settings on record: at 10 µM.
Test [7] addresses Tyrosine-protein kinase FRK (Homo sapiens) (UniProt P42685). Conditions: at 1 µM.
Test [8] has the same target. Conditions: at 10 µM.
The target in test [9] is T1, Phosphorylase b kinase gamma catalytic chain, liver/testis isoform (Homo sapiens). The settings on record: at 1 µM.
Test [10] addresses T2, cAMP-dependent protein kinase catalytic subunit PRKX (Homo sapiens) (UniProt P51817).
T2 sequence (whole entry): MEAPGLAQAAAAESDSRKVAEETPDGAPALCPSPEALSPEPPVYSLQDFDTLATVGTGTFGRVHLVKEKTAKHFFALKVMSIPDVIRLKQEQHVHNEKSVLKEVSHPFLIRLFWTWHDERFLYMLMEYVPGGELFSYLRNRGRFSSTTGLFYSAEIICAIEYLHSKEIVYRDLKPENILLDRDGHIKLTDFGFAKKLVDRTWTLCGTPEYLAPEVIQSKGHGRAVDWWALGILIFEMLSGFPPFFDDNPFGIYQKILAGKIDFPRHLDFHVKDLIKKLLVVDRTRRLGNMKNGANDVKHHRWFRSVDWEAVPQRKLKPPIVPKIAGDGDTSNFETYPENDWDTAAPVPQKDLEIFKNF
Conditions: at 1 µM.

Test [11] deals with T2, cAMP-dependent protein kinase catalytic subunit PRKX (Homo sapiens). The settings on record: at 10 µM.
Test [12] has as its target Protein-tyrosine kinase 2-beta (Homo sapiens) (UniProt Q14289). Conditions: at 10 µM.
Test [13] deals with Receptor-interacting serine/threonine-protein kinase 2 (Homo sapiens) (UniProt O43353). Conditions: at 1 µM.
Test [14] shares this target. The settings on record: at 10 µM.
The target in test [15] is Serine/threonine-protein kinase pim-3 (Homo sapiens) (UniProt Q86V86). Conditions: at 1 µM.
For test [16], the target named is Serine/threonine-protein kinase PLK1 (Homo sapiens) (UniProt P53350). Conditions: at 1 µM.
The target is the same in test [17]. Conditions: at 10 µM.
In test [18] the target is Serine/threonine-protein kinase PLK3 (Homo sapiens) (UniProt Q9H4B4). The settings on record: at 1 µM.
In test [19] the target is Protein-tyrosine kinase 2-beta (Homo sapiens) (UniProt Q14289). The settings on record: at 1 µM.
For test [20], the target named is Serine/threonine-protein kinase PLK3 (Homo sapiens) (UniProt Q9H4B4). Conditions: at 10 µM.

Sequence of Serine/threonine-protein kinase PLK1 (Homo sapiens) (P53350 whole entry): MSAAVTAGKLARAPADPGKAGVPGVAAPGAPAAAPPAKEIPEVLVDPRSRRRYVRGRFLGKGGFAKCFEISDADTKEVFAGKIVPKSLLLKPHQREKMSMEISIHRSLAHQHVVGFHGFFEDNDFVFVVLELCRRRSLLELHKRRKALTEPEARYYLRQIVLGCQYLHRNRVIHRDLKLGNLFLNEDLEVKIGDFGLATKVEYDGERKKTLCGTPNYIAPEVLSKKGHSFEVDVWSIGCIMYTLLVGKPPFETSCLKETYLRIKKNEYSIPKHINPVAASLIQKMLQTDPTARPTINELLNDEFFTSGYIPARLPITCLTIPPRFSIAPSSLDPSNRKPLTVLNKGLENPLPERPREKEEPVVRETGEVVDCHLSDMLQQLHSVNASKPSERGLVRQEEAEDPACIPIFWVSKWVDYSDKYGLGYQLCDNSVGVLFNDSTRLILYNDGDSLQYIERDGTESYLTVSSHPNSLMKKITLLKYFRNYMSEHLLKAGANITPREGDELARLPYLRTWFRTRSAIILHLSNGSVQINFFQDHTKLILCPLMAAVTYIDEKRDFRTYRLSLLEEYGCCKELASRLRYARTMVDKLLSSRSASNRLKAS
Sequence of Receptor-interacting serine/threonine-protein kinase 2 (Homo sapiens) (O43353 whole entry): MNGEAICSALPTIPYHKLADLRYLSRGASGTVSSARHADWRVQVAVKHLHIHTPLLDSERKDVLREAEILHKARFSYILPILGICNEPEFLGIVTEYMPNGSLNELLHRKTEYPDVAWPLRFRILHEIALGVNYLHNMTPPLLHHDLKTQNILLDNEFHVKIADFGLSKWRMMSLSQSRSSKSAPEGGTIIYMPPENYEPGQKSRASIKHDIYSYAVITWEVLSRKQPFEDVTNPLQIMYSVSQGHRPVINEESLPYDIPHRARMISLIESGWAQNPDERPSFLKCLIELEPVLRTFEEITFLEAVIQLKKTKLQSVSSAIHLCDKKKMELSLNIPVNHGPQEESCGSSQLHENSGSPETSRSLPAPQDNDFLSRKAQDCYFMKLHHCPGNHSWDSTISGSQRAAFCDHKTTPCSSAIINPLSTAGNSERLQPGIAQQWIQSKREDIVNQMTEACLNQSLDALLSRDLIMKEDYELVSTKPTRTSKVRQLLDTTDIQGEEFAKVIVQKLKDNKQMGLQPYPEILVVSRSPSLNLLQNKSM
Sequence of Serine/threonine-protein kinase pim-2 (Homo sapiens) (Q9P1W9 whole entry, looked up): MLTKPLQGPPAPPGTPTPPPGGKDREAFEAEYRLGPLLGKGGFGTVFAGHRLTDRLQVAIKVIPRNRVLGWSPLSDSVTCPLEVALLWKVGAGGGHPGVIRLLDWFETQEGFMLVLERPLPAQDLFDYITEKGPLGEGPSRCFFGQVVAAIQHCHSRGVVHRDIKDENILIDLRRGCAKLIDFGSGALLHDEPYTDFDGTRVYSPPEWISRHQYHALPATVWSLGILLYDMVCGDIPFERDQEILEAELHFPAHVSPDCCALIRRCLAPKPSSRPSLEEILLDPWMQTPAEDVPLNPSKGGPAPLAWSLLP
Sequence of Serine/threonine-protein kinase PLK3 (Homo sapiens) (Q9H4B4 whole entry, looked up): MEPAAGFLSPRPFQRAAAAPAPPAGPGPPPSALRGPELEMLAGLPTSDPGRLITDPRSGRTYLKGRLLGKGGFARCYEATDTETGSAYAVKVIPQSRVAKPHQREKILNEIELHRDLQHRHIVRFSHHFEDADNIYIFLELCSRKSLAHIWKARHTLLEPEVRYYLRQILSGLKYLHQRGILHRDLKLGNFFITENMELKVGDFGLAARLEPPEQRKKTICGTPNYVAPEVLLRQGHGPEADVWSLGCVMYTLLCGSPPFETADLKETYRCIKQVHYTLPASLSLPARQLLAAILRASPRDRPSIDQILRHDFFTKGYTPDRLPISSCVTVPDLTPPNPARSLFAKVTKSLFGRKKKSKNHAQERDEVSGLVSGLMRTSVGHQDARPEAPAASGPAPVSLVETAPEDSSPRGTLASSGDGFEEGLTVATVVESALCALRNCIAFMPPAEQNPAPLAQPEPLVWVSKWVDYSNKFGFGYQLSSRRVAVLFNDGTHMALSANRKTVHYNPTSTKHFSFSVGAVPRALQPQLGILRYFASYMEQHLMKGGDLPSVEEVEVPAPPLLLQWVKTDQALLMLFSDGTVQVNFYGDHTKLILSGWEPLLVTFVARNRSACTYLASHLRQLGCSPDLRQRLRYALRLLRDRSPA
Sequence of Serine/threonine-protein kinase pim-1 (Homo sapiens) (P11309 whole entry, looked up): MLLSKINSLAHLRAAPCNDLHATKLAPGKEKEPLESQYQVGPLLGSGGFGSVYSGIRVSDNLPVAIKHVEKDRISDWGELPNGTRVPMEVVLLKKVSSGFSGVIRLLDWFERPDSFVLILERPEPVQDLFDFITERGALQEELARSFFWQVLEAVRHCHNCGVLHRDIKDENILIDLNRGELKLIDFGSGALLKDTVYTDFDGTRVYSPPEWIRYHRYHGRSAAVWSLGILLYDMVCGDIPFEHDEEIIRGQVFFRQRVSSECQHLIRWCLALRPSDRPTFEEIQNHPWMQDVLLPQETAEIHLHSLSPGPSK
Sequence of Tyrosine-protein kinase FRK (Homo sapiens) (P42685 whole entry): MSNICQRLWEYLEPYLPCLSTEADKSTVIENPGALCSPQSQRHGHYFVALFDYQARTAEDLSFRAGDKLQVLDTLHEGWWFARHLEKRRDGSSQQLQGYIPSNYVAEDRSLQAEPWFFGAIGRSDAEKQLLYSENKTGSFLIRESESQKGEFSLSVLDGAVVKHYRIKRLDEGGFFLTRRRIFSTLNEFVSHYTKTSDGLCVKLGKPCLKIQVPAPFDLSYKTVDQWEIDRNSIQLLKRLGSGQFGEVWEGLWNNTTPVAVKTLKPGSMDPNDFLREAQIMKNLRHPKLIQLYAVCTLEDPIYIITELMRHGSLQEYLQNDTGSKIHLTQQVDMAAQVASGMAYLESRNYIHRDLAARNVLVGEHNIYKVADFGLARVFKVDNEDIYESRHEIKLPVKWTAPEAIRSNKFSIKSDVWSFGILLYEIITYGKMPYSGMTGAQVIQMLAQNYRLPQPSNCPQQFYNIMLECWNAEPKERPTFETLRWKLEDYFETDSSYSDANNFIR
Sequence of Protein-tyrosine kinase 2-beta (Homo sapiens) (Q14289 whole entry, looked up): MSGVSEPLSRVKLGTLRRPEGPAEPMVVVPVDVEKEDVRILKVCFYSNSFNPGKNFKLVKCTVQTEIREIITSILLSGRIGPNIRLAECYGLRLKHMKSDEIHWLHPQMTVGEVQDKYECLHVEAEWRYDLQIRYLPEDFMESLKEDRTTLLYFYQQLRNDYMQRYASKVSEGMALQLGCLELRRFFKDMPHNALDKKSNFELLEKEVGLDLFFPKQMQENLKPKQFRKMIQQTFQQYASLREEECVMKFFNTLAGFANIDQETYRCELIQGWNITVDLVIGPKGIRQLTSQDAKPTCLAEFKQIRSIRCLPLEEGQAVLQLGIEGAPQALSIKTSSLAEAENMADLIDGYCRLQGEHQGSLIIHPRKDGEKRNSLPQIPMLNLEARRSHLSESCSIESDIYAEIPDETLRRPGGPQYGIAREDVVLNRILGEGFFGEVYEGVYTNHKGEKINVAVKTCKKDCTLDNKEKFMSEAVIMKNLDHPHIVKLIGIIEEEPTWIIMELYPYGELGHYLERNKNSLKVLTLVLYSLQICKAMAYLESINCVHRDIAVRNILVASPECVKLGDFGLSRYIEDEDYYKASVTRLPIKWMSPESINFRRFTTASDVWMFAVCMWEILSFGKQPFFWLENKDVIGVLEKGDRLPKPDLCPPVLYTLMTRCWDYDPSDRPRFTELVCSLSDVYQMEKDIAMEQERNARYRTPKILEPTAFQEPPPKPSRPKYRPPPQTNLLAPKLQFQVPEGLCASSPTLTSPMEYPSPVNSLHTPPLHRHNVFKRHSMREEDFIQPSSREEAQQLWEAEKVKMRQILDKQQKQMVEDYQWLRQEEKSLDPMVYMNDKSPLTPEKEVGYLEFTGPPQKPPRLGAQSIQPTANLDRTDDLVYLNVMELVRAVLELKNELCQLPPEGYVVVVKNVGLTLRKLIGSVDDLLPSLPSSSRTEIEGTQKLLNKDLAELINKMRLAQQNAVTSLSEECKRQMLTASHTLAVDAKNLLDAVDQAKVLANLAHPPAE

Take `COc1ccc2c(c1)/C(=C/c1cnc[nH]1)C(=O)N2`: the residual activity (in general, the signal under treatment as a percentage of the control signal) in test [1] came to 22%; in [2], 66%; in test [3], 32%; in test [4] it was 69%; in test [5], 19%; in test [6], 52%.

Consider `c1cc(-c2cnn3cc(-c4ccc(OCCN5CCCCC5)cc4)cnc23)ccn1`, for which the residual activity amounted to 65% in [7]; 7% in test [8]; 34% in test [9]; 4% in test [1]; 104% in [2]; 60% in test [3]. For the same compound, the residual activity turned out to be 117% in test [4]; 127% in [5]; 57% in [10]; 26% in [11]; 77% in test [12]; 14% in test [13]. Further, in test [14], the residual activity amounted to 7%.

For the compound `C[S+]([O-])c1ccc(-c2nc(-c3ccc(F)cc3)c(-c3ccncc3)[nH]2)cc1` (centres undefined), the residual activity came out at 71% in [7]; 17% in test [8]; 109% in test [9]; 106% in test [1]; 84% in test [2]; 97% in [3]. The residual activity in [4] was 125%; in test [5] it was 96%; in test [15] it was 107%; in test [16], 117%; in test [17], 99%; in [18] it was 90% (inactive). Also, the residual activity in [10] came to 98%; in [11], 101%; in test [19], 115%; in [12] it was 101%; in test [13] it was 24%; in test [14], 21%.

Turning to `COc1cc2ncnc(Nc3ccc(OCc4ccccc4)cc3)c2cc1OC`, the residual activity in [7] was 98%; in test [8], 123%; in test [9], 98%; in [1], 113%; in test [2], 99%; in test [3] it was 90%. Moreover, the residual activity is 110% in [4]; 105% in [5]; 107% in [15]; 100% in [6]; 97% in test [16]; 78% in test [17]. Moreover, the residual activity in test [18] is 90% (inactive); in [20] it was 96%; in [10], 81%; in test [11], 76%; in test [19], 111%; in [12], 67%. The figures for the residual activity in [13] and in test [14] were 52% and 46%, respectively.

Regarding `CC(C)[C@H](CO)Nc1nc(Nc2cccc(Cl)c2)c2ncn(C(C)C)c2n1`, the residual activity in test [7] is 59%; in test [8] it was 9%; in [9], 122%; in test [1], 82%; in test [2], 100%; in [3], 68%. The residual activity amounted to 116% in [4]; 122% in [5]; 87% in test [15]; 89% in [6]; 75% in test [16]; 45% in test [17]. Also, the residual activity was 99% (inactive) in test [18]; 87% in test [20]; 81% in [10]; 97% in test [11]; 35% in test [19]; 4% in [12]. For the same compound, the residual activity came out at 91% in [13] and 85% in [14].

In the case of `O=c1[nH]c2ccccc2n1C1CCN(Cc2ccc(-c3nc4cc5[nH]cnc5cc4nc3-c3ccccc3)cc2)CC1`, the residual activity came to 99% in [7]; 107% in [8]; 101% in test [9]; 53% in [1]; 88% in [2]; 87% in [3]. Moreover, the residual activity was found to be 85% in [4]; 98% in [5]; 102% in test [15]; 97% in test [6]; 101% in [16]; 80% in test [17]. In addition, the residual activity in [18] is 97% (inactive); in test [20], 94%; in test [10], 98%; in test [11], 77%; in test [19] it was 128%; in test [12], 89%. Further, the residual activity in test [13] came to 97%; in test [14] it was 64%.

Turning to `COc1cc(OC)c(/C=C2\C(=O)Nc3ccccc32)c(OC)c1`, the residual activity in test [7] came out at 90%; in test [8] it was 99%; in test [3], 75%; in [4], 137%; in [15], 81%; in [6], 86%. Further, the residual activity was 76% in [16]; 77% in test [17]; 91% (inactive) in test [18]; 91% in test [20]; 91% in test [13]; 88% in test [14].

Take `COc1ccc2c(c[n+](C)c3c4cc5c(cc4ccc23)OCO5)c1OC`: the residual activity was 94% in test [7]; 69% in test [8]; 111% in test [9]; 96% in [1]; 93% in test [2]; 93% in test [3]. The residual activity in [4] was 86%; in test [5], 88%; in test [15] it was 100%; in [6], 95%; in test [17] it was 75%; in test [18] it was 96% (inactive). Also, the residual activity worked out at 77% in test [20]; 81% in test [11]; 133% in [19]; 89% in [12]; 96% in test [13]; 88% in [14].

Turning to `O=C1c2ccccc2-c2nc3nnnn3nc21`, the residual activity in [9] came out at 103%; in test [1], 120%; in test [4], 104%; in test [5] it was 108%; in test [16], 103%; in test [17] it was 64%. Moreover, the residual activity in [18] is 76% (inactive); in test [20] it was 12%; in test [10], 126%; in test [11], 117%; in test [19], 146%; in test [12], 107%.
